# The panel holds about 83,000 compounds, 20% with a hit somewhere; the sample as a whole holds those more often.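 Percent growth is the endpoint: 0 to 100 indicates growth inhibition (40 means 60% inhibition), 0 means no net growth, and negative values indicate cell death.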 A number with no mark means an inactive call. Active and inactive are the calls of the source. How the source made its calls: active means growth percent below 10; inactive means the rest.
# Tested on: LOX IMVI melanoma
# Assay: NCI-60 one-dose screen, 48 h (100 = growth as untreated, 0 = no growth, -100 = all killed)
# Conditions: 10 µM
row,SMILES,growth
1,COc1cccc(O)c1O,53.7%
2,CC(=O)/C(Cc1ccccc1)=N/O,94.2%
3,C=CCNC(=O)c1ccc(OC)cc1,111%
4,C/C(=N/NC(N)=O)c1ccco1,95.4%
5,COCCOC(=O)c1ccc(C(C)C)cc1,95.7%
6,C[N+](C)=c1ccc2nc3c(cc(Nc4ccccc4)c4ccccc43)oc-2c1,30.4%
7,Cc1cccc(CO)c1,100%
8,Nc1nc(N)c(N=Nc2ccc(C(=O)O)cc2)c(N)n1,101%
9,COCCOCCCl,98.5%
10,Nc1ncnc2[nH]ncc12,1.37% (active)
11,O=[N+]([O-])c1ccc(-c2ncc(-c3ccc(Br)cc3)o2)cc1,104%
12,CCOC(=O)CSc1c([N+](=O)[O-])ncn1C,97.7%
13,CC(C)(O)C#CC#CC(C)(C)O,97%
14,COc1cc(C2NC(=O)C(C#N)=C(Nc3cccc(C)c3)S2)ccc1O (stereo not drawn),99.1%
15,CCOC(=O)Nc1nn[nH]n1,92.9%
16,O=C(NN=C1CCCCC1)C(=O)NN=C1CCCCC1,113%
17,O=C(CCl)Nc1ccc2c(c1)C(=O)c1ccc(NC(=O)CCl)cc1C2=O,-89.6% (active)
18,CCCCOC(=O)c1ccc(C(C)C)cc1,96.7%
19,O=C(NC1CCCCC1)OCc1c(COC(=O)NC2CCCCC2)c(-c2ccc(Cl)c(Cl)c2)n2c1CCC2,13.3%

row,SMILES,growth
1,N#CCCN(CCCN1CCOCC1)CN1C(=O)c2ccccc2C1=O,101%
2,Cc1ccccc1N=C(c1ccccc1)C1C(=O)c2ccccc2C1=O,85.9%
3,O=c1[nH]cc(Cl)cc1O,65.5%
4,CC(C)OC(C(=O)O)c1ccccc1 (stereo not drawn),88.5%
5,CCCOC(=O)C(O)c1ccccc1 (stereo not drawn),104%
6,COc1ccccc1NC(=O)c1cc2cc(Br)ccc2cc1O,3.26% (active)
7,OCCN1CCOCC1,105%
8,OCC1OC(OC2C(O)C(CO)OC2(CO)OC2OC(CO)C(O)C(O)C2O)C(O)C(O)C1O (stereo not drawn),93.1%
9,Cc1ccc(Cl)cc1NC(=O)N(C)CCO,107%
10,CCOC(=O)C(O)C(O)C(=O)OCC (stereo not drawn),99.8%
11,O=c1cc(-c2ccccc2)nc2cc(-c3ccco3)[nH]n12,86.1%
12,S=c1[nH]ccn1-c1ccccc1Cl,100%
13,C[N+](C)(C)C(=O)c1ccccc1,99.9%
14,CCc1ccc(/C(C#N)=C/C=C/c2ccccc2)cc1,44%
15,O=C(O)c1ccnc(Br)c1,107%
16,S=c1nn[nH]c2ccccc12,93.6%
17,O=[N+]([O-])c1ccc(CO)cc1,99.2%
18,O=C1C=C(O)C(=O)C=C1O,98.9%
19,C#Cc1cccc(NC(=O)c2ccc(Cl)cc2Cl)c1,98.5%
